Source: PubChem BioAssay (Tox21)
Results filed as inconclusive are left out. The source made the active and inactive calls. Unless noted, calls come from the whole dose curve; as a rule, active = well fitted curve in the direction sought with a large enough effect in the repeat runs; inconclusive = weak or mixed curves; inactive = no such curve, though single readings can be large; an effect the other way counts as inactive or inconclusive.

Experiments:
[1] = qHTS assay to identify small molecule agonists of the sonic hedgehog signaling (Shh) pathway (AID 1259368; calls by dose curve;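 note: NIH/3T3-derived 3T3Gli1-Luc cells carrying a stable Gli1-driven firefly luciferase reporter; series mostly up to about 92 µM; nearly all actives have a fitted effect of over 15% in size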)
Method in brief: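 A Gli1 transcriptional response element controlled firefly luciferase in 3T3Gli1-Luc cells. Compounds and a positive control were added 4 hr after plating, and cells were incubated a further 24 hr at 37 C before luminescence detection.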

[2] = target: Estrogen receptor beta (Homo sapiens) (UniProt Q92731); experiment: qHTS assay to identify small molecule agonists of the estrogen receptor beta (ER-beta) signaling pathway (AID 1259377; active = well fitted activation curve with a large enough effect in the signal ratio in the repeat runs, not every such curve was filed as active; the % refers to the signal ratio)
Method in brief: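 In HEK293T cells bearing a UAS-beta-lactamase reporter under ER-beta control, DMSO-delivered compounds were incubated for 16 hr at 37C. Activity was detected as fluorescence 2 hours after LiveBLAzer B/G FRET substrate addition.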

[3] = qHTS assay to identify small molecule agonists of the androgen receptor (AR) signaling pathway in the presence of an antagonist - cell viability counter screen (AID 1259379);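 note: MDA-kb2 human breast cancer cells carrying an MMTV luciferase reporter; series mostly up to about 92 µM; nearly all actives have a fitted effect of over 25% in size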
Method in brief: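 Seed MDA-kb2 at 3,000 cells/well; incubate 5 hr, 37C, 0% CO2. Add nilutamide to 3.0uM final, then pin compounds at 15 concentrations. Incubate 16 hr. Add CellTiter-Fluor at 15 hr, read fluorescence after 1 hr.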

[4] = qHTS assay to identify small molecule antagonists of the estrogen receptor beta (ER-beta) signaling pathway - cell viability counter screen (AID 1259382); note: series mostly up to about 92 µM; nearly all actives have a fitted effect of over 55% in size
Method in brief: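 In this multiplexed counter screen, cells were seeded at 2,000 per well in medium with 2% charcoal-stripped FBS and incubated 6 hr before compound and 1nM final E2 were added. Sixteen hours later, ATP-based luminescence reported viability.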

[5] = target: Estrogen receptor (Homo sapiens) (UniProt P03372); experiment: qHTS assay to identify small molecule agonists of the estrogen receptor alpha (ER-alpha) signaling pathway in the presence of an antagonist (AID 1259383; calls by dose curve; note: top concentration of the series differs between compounds; nearly all actives have a fitted effect of over 15% in size)
Method in brief: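 Stably transfected VM7Luc4E2 reporter cells, kept 5 days in charcoal-stripped serum, received ICI-182,780 at 10.0nM final before compound addition. Following 22hr incubation at 37C and 5% CO2, luciferase signal was read by luminescence.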

[6] = qHTS assay to identify small molecule agonists or antagonists of the thyroid stimulating hormone receptor (TSHR) signaling pathway - wild type cell line counter screen (AID 1259384; calls by dose curve)
Method in brief: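 Wild-type HEK293 cells were plated 18 h at 37 C/5% CO2, pin-dosed with compound plus Ro20-1724 medium, held 30 min at room temperature, then given cAMP-d2 and anti-cAMP-cryptate; fluorescence was read after 1 h. Fifteen concentrations, triplicate.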

[7] = target: Thyrotropin receptor (Homo sapiens) (UniProt P16473); experiment: qHTS assay to identify small molecule antagonists of the thyroid stimulating hormone receptor (TSHR) signaling pathway (AID 1259385; calls by dose curve; note: nearly all actives have a fitted effect of over 20% in size)
Method in brief: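 TSHR-HEK293 cells were plated and held 18 h at 37C/5% CO2, then given compound plus Ro20-1724 and stimulated with TSH at 1.5 ng/mL final. After 30 min at room temperature, cAMP was detected with cAMP-d2/anti-cAMP-cryptate (1 h) by fluorescence.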

[8] = qHTS assay to identify small molecule agonists of the estrogen receptor alpha (ER-alpha) signaling pathway in the presence of an antagonist - cell viability counter screen (AID 1259386);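 note: series mostly up to about 92 µM; cells exposed to compounds for 22 h at 37 °C before the viability read; nearly all actives have a fitted effect of over 30% in size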
Method in brief: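 Viability counter screen using VM7Luc4E2 (full-length ER-alpha, four ERE-luciferase). The cells were treated with compounds alongside ICI-182,780 10.0nM for 22hr, and live-cell protease fluorescence was quantified with CellTiter-Fluor.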

[9] = target: Progesterone receptor (Homo sapiens) (UniProt P06401); experiment: qHTS assay to identify small molecule agonists of the progesterone receptor (PR) signaling pathway (AID 1346784; calls by dose curve; note: nearly all actives have a fitted effect of over 30% in size)
Method in brief: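 Using charcoal-stripped serum (2%) to limit endogenous steroids, PR-UAS-bla HEK 293T cells received compounds for 16 hr at 37C after 6 hr plating; beta-lactamase FRET fluorescence was recorded following 2 hr substrate loading at room temperature.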

[10] = qHTS assay to identify small molecule antagonists of the progesterone receptor (PR) signaling pathway - cell viability counter screen (AID 1346798); note: series mostly up to about 92 µM; nearly all actives have a fitted effect of over 50% in size
Method in brief: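 ATP content as viability readout: CellTiter-Glo luminescence, 30 min room temperature, in PR-UAS-bla HEK293T cells after 16 hr compound/R5020 treatment at 37C and 5% CO2.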

[11] = qHTS assay to identify small molecule agonists of the progesterone receptor (PR) signaling pathway - cell viability counter screen (AID 1346799; calls by dose curve; note: nearly all actives have a fitted effect of over 45% in size)
Method in brief: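 Cytotoxicity in PR-bla HEK293T cells: 16 h compound, 37C; CellTiter-Glo added post-FRET read; luminescence after 30 min RT.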

[12] = qHTS assay to identify small molecule antagonists of the TGF-beta/Smad signaling pathway - cell viability counter screen (AID 1346824); note: nearly all actives have a fitted effect of over 50% in size
Method in brief: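 SBE-bla HEK 293T cells were plated overnight at 37 C, then given compounds in DMSO plus TGF-beta1 (added as 0.25 ng/mL solution) for 5 hr. After the bla read, CellTiter-Glo was added to the same wells and luminescence read after 30 min at room temperature.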

[13] = qHTS assay to identify small molecule agonists of the TGF-beta/Smad signaling pathway - cell viability counter screen (AID 1346829); note: top concentration of the series differs between compounds; nearly all actives have a fitted effect of over 45% in size
Method in brief: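 Tox21 qHTS format: SBE-bla HEK 293T cells treated with DMSO-dissolved compounds for 5 hr; CellTiter-Glo luminescence after 30 min at room temperature.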

[14] = qHTS assay to identify small molecule agonists of the TGF-beta/Smad signaling pathway (AID 1346859; active = well fitted activation curve with a large enough effect in the signal ratio in the repeat runs, not every such curve was filed as active; the % refers to the signal ratio; note: series mostly up to about 77 µM)
Method in brief: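 Stable Smad binding element-beta-lactamase HEK 293T cells; 5 hr compound exposure at 37 C under 5% CO2; 2 hr room-temperature substrate step; fluorescence excited at 405 nm, collected at 460 nm and 530 nm.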

[15] = target: Thyrotropin-releasing hormone receptor (Homo sapiens) (UniProt P34981); experiment: qHTS assay to identify small molecule antagonists of the thyrotropin-releasing hormone receptor (TRHR) signaling pathway (AID 1346877; active = well fitted inhibition curve with a large enough effect in the repeat runs, not every such curve was filed as active; note: series mostly up to about 51 µM)
Method in brief: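 Following an 18 h incubation at 37 °C and a 2 h calcium dye load, TRHR-HEK293 cells were exposed to compound (5 min, room temperature) and challenged with TRH, 1 nM final.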

[16] = qHTS assay to identify small molecule agonists of the estrogen receptor beta (ER-beta) signaling pathway - cell viability counter screen (AID 1259380); note: nearly all actives have a fitted effect of over 30% in size
Method in brief: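 CellTiter-Glo read, 30 min RT, same wells as bla assay; cells ER-beta-UAS-bla HEK293T; 16 hr compound, 37C; medium 2% charcoal-stripped FBS.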

[17] = target: Progesterone receptor (Homo sapiens) (UniProt P06401); experiment: qHTS assay to identify small molecule antagonists of the progesterone receptor (PR) signaling pathway (AID 1346795; active = well fitted inhibition curve with a large enough effect in the signal ratio in the repeat runs, not every such curve was filed as active; the % refers to the signal ratio)
Method in brief: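 Inhibition of R5020-induced (1 nM final) beta-lactamase reporter signal in PR-UAS-bla HEK293T cells was scored by FRET fluorescence after overnight (16 hr) compound treatment.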

[18] = target: Androgen receptor (Homo sapiens) (UniProt P10275); experiment: qHTS assay to identify small molecule agonists of the androgen receptor (AR) signaling pathway in the presence of an antagonist (AID 1259381; calls by dose curve; note: nearly all actives have a fitted effect of over 15% in size)
Method in brief: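 Test compounds at 15 concentrations were incubated for 16hr with MDA-kb2 reporter cells in presence of 3.0uM nilutamide (final). Signal: ONE-Glo luciferase luminescence.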

[19] = target: Estrogen receptor beta (Homo sapiens) (UniProt Q92731); experiment: qHTS assay to identify small molecule antagonists of the estrogen receptor beta (ER-beta) signaling pathway (AID 1259378; active = well fitted inhibition curve with a large enough effect in the signal ratio in the repeat runs, not every such curve was filed as active; the % refers to the signal ratio)
Method in brief: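 ER-beta-UAS-bla HEK293T (GripTite) cells in 2% charcoal-stripped FBS medium were preincubated 6 hr at 37C, dosed with compound, then stimulated with 1 nM E2 (final) for 16 hr; beta-lactamase reporter read by B/G FRET fluorescence after 2 hr substrate loading.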

[20] = qHTS assay to identify small molecule antagonists of the sonic hedgehog signaling (Shh) pathway (AID 1259369; calls by dose curve; note: nearly all actives have a fitted effect of over 45% in size)
Method in brief: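 For antagonist detection, the reporter line received test compounds together with conditioned medium, incubated 24hr at 37 C, 5% CO2, then luminescence was recorded following 30min room-temperature luciferase reagent incubation.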
% is set by controls: 0 for no effect and ±100 for the full control effect.

Sequence of Thyrotropin-releasing hormone receptor (Homo sapiens) (P34981 whole entry, looked up): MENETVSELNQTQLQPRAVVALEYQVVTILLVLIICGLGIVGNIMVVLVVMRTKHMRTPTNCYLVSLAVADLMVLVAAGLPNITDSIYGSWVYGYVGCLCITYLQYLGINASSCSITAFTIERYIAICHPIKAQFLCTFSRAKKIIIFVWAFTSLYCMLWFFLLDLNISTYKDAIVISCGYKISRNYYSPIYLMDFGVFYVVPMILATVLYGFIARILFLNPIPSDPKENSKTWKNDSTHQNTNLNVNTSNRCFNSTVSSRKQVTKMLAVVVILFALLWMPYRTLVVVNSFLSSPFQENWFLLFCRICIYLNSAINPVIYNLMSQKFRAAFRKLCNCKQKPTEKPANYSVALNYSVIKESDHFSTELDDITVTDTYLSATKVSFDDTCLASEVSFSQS
Sequence of Androgen receptor (Homo sapiens) (P10275 whole entry, looked up): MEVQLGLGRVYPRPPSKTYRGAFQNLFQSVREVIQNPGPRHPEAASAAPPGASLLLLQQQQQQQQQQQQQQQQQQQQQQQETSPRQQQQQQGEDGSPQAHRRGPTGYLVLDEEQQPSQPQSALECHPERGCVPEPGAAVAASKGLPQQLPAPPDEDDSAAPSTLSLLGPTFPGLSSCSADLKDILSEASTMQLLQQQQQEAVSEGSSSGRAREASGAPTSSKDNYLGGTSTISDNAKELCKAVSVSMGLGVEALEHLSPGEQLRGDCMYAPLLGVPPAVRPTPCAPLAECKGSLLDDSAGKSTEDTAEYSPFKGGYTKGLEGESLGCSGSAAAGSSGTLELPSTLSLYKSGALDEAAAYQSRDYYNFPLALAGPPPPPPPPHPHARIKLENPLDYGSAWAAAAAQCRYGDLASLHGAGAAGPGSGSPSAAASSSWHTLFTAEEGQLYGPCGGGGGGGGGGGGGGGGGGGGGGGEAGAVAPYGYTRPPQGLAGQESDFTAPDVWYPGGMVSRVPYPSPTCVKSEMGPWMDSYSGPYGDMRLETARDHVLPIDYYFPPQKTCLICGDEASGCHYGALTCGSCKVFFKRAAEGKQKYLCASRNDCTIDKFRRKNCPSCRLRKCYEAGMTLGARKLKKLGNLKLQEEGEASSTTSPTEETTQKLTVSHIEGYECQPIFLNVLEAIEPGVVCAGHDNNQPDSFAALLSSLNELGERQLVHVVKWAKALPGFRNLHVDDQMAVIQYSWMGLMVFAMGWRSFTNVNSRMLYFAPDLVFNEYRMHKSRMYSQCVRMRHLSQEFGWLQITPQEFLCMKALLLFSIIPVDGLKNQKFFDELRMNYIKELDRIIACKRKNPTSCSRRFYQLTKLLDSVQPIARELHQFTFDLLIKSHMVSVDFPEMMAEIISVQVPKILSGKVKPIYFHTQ
Sequence of Progesterone receptor (Homo sapiens) (P06401 whole entry, looked up): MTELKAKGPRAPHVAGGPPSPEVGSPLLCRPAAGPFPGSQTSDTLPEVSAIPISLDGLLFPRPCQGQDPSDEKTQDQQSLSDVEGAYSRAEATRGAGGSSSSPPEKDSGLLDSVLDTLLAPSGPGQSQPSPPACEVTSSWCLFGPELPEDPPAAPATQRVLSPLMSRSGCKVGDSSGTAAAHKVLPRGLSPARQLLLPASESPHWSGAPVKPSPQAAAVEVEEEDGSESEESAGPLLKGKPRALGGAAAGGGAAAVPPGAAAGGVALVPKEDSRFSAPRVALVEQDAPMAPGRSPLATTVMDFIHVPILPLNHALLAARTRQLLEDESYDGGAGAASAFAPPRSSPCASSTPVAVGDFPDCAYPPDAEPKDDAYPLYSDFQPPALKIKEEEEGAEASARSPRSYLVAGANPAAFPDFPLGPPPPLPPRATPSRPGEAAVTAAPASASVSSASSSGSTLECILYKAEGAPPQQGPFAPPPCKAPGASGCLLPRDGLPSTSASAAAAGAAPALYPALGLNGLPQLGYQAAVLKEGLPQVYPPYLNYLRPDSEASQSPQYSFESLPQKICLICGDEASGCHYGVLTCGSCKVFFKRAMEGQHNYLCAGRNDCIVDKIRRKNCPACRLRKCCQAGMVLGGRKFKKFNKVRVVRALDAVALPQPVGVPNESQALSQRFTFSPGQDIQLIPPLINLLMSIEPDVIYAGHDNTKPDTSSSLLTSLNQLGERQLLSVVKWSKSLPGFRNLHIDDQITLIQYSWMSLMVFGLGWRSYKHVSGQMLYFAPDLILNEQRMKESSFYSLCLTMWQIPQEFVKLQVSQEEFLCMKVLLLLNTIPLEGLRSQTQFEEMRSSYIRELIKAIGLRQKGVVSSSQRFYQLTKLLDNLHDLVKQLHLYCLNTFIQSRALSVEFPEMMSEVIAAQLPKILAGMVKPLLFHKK
Sequence of Thyrotropin receptor (Homo sapiens) (P16473 whole entry, looked up): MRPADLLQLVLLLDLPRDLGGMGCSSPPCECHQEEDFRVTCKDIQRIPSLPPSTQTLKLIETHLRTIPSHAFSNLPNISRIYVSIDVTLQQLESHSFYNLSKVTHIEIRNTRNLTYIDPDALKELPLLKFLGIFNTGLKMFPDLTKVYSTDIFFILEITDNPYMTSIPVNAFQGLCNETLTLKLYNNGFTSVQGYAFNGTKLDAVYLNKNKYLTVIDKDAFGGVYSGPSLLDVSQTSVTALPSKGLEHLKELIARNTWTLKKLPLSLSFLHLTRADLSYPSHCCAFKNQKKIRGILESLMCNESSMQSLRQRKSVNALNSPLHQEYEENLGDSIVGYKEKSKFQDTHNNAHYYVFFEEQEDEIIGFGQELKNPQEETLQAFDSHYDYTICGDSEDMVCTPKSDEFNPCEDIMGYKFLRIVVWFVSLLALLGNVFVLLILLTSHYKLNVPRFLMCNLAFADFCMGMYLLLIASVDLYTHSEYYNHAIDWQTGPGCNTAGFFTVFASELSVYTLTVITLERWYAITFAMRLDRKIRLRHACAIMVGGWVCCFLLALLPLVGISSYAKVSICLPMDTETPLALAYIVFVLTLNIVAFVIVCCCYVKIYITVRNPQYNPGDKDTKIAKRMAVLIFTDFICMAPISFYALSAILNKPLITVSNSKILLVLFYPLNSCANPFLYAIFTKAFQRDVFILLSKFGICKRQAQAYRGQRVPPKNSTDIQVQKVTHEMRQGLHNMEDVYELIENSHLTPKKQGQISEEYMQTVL
Sequence of Estrogen receptor beta (Homo sapiens) (Q92731 whole entry, looked up): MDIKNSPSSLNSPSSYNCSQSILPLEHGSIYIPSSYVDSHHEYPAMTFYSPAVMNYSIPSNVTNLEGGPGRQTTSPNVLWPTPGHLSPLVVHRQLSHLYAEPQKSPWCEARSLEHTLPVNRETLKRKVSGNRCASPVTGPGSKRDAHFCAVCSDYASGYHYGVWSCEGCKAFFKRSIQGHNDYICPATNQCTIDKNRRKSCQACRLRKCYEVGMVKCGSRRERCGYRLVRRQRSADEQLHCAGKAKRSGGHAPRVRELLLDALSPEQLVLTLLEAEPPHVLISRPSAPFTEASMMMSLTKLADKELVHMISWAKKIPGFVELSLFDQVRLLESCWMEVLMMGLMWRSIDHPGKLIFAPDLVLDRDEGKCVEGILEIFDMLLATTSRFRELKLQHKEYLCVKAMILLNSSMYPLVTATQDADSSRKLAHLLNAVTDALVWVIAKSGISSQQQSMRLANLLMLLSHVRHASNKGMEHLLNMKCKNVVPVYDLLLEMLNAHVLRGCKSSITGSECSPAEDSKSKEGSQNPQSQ
Sequence of Estrogen receptor (Homo sapiens) (P03372 whole entry, looked up): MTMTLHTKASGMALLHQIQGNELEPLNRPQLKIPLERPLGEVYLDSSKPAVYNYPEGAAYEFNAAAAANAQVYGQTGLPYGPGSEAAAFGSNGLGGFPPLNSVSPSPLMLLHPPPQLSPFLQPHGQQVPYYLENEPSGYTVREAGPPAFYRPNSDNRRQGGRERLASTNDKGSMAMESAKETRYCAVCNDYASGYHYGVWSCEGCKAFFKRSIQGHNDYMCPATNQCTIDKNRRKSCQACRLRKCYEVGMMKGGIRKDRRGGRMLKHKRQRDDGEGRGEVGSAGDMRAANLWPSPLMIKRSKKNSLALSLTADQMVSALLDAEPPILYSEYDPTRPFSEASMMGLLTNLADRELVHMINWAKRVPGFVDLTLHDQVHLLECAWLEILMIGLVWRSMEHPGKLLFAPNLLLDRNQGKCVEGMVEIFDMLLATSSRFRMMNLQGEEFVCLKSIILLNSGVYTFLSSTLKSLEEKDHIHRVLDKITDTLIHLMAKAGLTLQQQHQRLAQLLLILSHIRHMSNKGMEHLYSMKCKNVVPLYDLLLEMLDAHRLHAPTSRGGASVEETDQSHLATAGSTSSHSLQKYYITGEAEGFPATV

CCn1cc(C(=O)O)c(=O)c2cc(F)c(N3CCN(C)CC3)cc21
inactive: activity change [1] -0.335% [at 18.9 µM, active compounds read high] | activation [2] 2.22% [at 19 µM] | activity change, negative = cytotoxicity [3] 3.8% [at 19 µM] | activity change, negative = cytotoxicity [4] 0.879% [at 19 µM] | activation [5] 1.75% [at 19 µM] | cAMP activity change [6] -4.11% [at 18.9 µM] | activity change, negative = inhibition [7] 0.775% [at 19 µM] | activity change, negative = cytotoxicity [8] 0.853% [at 19 µM] | activation [9] -0.0581% [at 19 µM] | activity change, negative = cytotoxicity [10] 0.0653% [at 18.9 µM] | activity change, negative = cytotoxicity [11] -1.41% [at 19 µM] | viability change, negative = cytotoxic [12] 3.51% [at 15.8 µM] | activity change, negative = cytotoxicity [13] -2.92% [at 15.8 µM] | activation [14] 0.23% [at 15.8 µM] | activity, negative = inhibition [15] 2.2% [at 10.5 µM]

CN(C)CCOC(c1ccc(Cl)cc1)c1ccccn1 (stereo unspecified)
inactive: Potency [1] | Potency [3] | Potency [16] | Potency [4] | Potency [5] | outcome [6] | Potency [7] | outcome [8] | Potency [9] | Potency [17] | Potency [10] | Potency [11] | outcome [13] | outcome [14] | outcome [15]

COC(=O)C1=C(C)NC(C)=C(C(=O)OCC(C)=O)C1c1ccccc1[N+](=O)[O-] (stereo unspecified)
inactive: Potency [1] | Potency [3] | Potency [16] | Potency [4] | Potency [5] | outcome [6] | Potency [7] | outcome [8] | Potency [9] | Potency [17] | Potency [10] | outcome [12] | outcome [13] | outcome [14] | outcome [15]

CCn1c(=O)c2c(nc(/C=C/c3ccc(OC)c(OC)c3)n2C)n(CC)c1=O
inactive: Potency [1] | Potency [3] | Potency [4] | outcome [6] | outcome [8] | Potency [9] | Potency [17] | outcome [12] | outcome [13] | outcome [14] | outcome [15]

Cc1ccc(N)cc1[N+](=O)[O-]
inactive: Potency [1] | Potency [3] | Potency [16] | Potency [18] | Potency [4] | outcome [6] | Potency [7] | outcome [8] | Potency [9] | Potency [17] | Potency [10] | Potency [11] | outcome [12] | outcome [13] | outcome [14] | outcome [15]

CC(=O)O[C@H](CC(=O)[O-])C[N+](C)(C)C
inactive: Potency [1] | Potency [3] | Potency [16] | Potency [4] | Potency [5] | outcome [6] | Potency [7] | outcome [8] | Potency [17] | Potency [11] | outcome [12] | outcome [13] | outcome [14] | outcome [15]

CCCCCCCCC=O
inactive: Potency [1] | Potency [19] | Potency [3] | Potency [16] | Potency [4] | outcome [6] | Potency [7] | outcome [8] | Potency [17] | Potency [10] | outcome [13]

[O-][N+](=Nc1ccccc1)c1ccccc1
inactive: Potency [20] | Potency [19] | Potency [3] | Potency [16] | Potency [4] | Potency [5] | outcome [6] | outcome [8] | Potency [9] | Potency [17] | Potency [11] | outcome [12] | outcome [13] | outcome [14] | outcome [15]

Cc1nc(-c2ccc(OCC(C)C)c(C#N)c2)sc1C(=O)O
inactive: Potency [20] | Potency [3] | Potency [18] | Potency [5] | outcome [6] | outcome [8] | Potency [9] | Potency [10] | Potency [11] | outcome [12] | outcome [13]

C#CC(O)C(CC)CCCC (stereo unspecified)
inactive: Potency [1] | outcome [2] | Potency [19] | Potency [3] | Potency [16] | Potency [18] | Potency [4] | outcome [6] | Potency [7] | outcome [8] | Potency [9] | Potency [17] | Potency [11] | outcome [12] | outcome [13] | outcome [14] | outcome [15]

O=[N+]([O-])c1ccc(CCO)cc1
inactive: Potency [1] | Potency [3] | Potency [4] | Potency [5] | Potency [7] | outcome [8] | Potency [9] | Potency [17] | Potency [10] | Potency [11] | outcome [12] | outcome [13] | outcome [14] | outcome [15]

CC(C)(O)C(=O)c1ccc(OCCO)cc1
inactive: Potency [1] | Potency [19] | Potency [3] | Potency [16] | Potency [4] | Potency [5] | outcome [8] | Potency [9] | Potency [17] | Potency [11] | outcome [12] | outcome [13] | outcome [14] | outcome [15]

OCC(O)[C@@H](O)[C@H](O)[C@H](O)CO[C@H]1O[C@H](CO)[C@@H](O)[C@H](O)[C@H]1O (stereo partly specified)
inactive: Potency [1] | outcome [2] | Potency [19] | Potency [3] | Potency [16] | outcome [6] | Potency [7] | outcome [8] | Potency [9] | Potency [17] | Potency [10] | Potency [11] | outcome [12] | outcome [13] | outcome [14] | outcome [15]

NC(CS)C(=O)O (stereo unspecified)
inactive: Potency [1] | Potency [3] | outcome [6] | Potency [7] | outcome [8] | Potency [9] | Potency [17] | Potency [10] | Potency [11] | outcome [12] | outcome [13] | outcome [14]
